# Experiments:
# Test in all cases: DAPPL (digital affinity profiling via proximity ligation, sequencing); 10 mM Tris-HCl pH 7.5, 50 mM NaCl, 1 mM DTT, 4% glycerol, room temperature, 30 min; GST-TFs on glutathione beads, 16-mer random dsDNA library, 0.1% formaldehyde crosslink after washing; high values mean tight binding
# Details in all cases: protein: recombinant; tags: N-terminal GST; dsDNA, one strand shown
# FLI1 = target: T1, FLI1 (Homo sapiens, UniProt Q01543 1-452)
# T1 sequence: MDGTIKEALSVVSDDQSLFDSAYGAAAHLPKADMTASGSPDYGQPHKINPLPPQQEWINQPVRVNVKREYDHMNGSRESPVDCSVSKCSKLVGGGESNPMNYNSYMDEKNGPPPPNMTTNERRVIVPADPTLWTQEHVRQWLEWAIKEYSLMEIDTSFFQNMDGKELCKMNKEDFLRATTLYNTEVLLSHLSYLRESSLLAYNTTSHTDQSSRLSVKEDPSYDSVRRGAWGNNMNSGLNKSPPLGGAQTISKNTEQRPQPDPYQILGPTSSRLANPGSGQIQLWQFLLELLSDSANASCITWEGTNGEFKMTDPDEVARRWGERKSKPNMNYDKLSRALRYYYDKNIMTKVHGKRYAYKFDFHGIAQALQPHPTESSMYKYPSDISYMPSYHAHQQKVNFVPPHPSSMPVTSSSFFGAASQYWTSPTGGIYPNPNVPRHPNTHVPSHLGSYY
# Method in brief: (§1)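 Human transcription factors were made in yeast as GST fusions, captured on glutathione beads and barcoded with DNA. With a tag-only sample included, the pool was incubated with 200 nmole of a random double-stranded 16-mer DNA library in Tris/NaCl/DTT/glycerol buffer at room temperature for 30 min, then crosslinked with 0.1% formaldehyde after washing, ligated by proximity, amplified and sequenced. For binding signal, each hexamer's read frequency for a factor is divided by its frequency for the tag-only sample.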
# ELK1 = target: T2, ELK1 (Homo sapiens, UniProt P19419 1-428)
# T2 sequence: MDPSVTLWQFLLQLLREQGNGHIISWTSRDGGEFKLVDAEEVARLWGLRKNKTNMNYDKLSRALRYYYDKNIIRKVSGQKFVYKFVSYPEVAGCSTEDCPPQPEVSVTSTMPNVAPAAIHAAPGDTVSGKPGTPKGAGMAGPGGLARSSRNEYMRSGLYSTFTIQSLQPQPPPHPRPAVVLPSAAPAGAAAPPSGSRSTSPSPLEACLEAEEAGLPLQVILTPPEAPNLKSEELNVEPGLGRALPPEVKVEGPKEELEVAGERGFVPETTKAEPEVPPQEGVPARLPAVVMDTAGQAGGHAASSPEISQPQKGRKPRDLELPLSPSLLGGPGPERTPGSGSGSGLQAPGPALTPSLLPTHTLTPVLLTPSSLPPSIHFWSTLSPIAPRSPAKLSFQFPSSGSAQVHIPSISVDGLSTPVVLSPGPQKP
# Method in brief: as §1
# GABPA = target: T3, GABPA (Homo sapiens, UniProt Q06546 1-454)
# T3 sequence: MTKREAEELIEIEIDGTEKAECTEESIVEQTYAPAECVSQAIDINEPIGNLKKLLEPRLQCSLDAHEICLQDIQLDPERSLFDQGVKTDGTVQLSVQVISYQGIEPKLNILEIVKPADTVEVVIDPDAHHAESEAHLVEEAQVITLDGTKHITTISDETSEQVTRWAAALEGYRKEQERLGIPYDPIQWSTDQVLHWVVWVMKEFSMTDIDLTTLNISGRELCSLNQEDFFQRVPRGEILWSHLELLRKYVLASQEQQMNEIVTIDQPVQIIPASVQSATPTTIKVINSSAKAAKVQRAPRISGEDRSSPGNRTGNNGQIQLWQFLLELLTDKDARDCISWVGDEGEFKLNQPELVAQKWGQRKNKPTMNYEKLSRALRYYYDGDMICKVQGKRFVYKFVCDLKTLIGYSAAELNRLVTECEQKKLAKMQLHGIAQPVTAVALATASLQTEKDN
# Method in brief: as §1
# ELK4 = target: T4, ELK4 (Homo sapiens, UniProt P28324-2 1-405)
# T4 sequence: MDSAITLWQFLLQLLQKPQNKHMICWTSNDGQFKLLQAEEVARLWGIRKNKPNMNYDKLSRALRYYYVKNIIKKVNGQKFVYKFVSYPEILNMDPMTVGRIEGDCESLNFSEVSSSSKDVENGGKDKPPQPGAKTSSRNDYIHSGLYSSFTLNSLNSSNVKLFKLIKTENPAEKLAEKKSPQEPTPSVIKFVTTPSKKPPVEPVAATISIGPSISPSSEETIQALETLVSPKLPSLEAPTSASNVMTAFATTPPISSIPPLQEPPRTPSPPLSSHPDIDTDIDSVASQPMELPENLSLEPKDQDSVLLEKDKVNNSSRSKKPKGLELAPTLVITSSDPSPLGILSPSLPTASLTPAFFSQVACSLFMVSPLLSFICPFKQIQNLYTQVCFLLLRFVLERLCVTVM
# Method in brief: as §1
# ERF = target: T5, ERF (Homo sapiens, UniProt P50548 1-548)
# T5 sequence: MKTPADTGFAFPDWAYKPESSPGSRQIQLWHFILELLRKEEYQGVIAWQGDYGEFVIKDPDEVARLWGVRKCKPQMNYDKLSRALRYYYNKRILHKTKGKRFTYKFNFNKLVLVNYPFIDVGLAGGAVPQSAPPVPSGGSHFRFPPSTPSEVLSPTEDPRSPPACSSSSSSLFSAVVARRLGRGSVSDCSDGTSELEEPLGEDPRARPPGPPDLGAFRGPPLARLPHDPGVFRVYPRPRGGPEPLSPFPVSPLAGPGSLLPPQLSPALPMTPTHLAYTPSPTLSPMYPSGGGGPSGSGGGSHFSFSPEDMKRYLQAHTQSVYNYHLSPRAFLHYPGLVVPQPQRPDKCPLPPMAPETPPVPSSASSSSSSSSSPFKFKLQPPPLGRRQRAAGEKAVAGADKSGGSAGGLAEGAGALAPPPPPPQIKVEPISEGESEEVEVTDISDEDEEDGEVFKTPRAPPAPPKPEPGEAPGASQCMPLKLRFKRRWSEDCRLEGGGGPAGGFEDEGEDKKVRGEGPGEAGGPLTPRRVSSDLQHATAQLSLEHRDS
# Method in brief: as §1
# ETV3L = target: T6, ETV3L (Homo sapiens, UniProt Q6ZN32 1-361)
# T6 sequence: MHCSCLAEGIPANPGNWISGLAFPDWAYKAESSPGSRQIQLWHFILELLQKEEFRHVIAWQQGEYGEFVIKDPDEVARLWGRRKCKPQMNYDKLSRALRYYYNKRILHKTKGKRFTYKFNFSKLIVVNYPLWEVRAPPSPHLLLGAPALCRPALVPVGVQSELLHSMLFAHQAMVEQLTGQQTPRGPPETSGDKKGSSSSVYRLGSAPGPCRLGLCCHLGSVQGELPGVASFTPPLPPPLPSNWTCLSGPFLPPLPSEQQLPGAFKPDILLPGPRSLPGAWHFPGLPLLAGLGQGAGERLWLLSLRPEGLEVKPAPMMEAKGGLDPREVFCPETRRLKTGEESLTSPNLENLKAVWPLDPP
# Method in brief: as §1
# ETV7 = target: T7, ETV7 (Homo sapiens, UniProt Q9Y603 1-341)
# T7 sequence: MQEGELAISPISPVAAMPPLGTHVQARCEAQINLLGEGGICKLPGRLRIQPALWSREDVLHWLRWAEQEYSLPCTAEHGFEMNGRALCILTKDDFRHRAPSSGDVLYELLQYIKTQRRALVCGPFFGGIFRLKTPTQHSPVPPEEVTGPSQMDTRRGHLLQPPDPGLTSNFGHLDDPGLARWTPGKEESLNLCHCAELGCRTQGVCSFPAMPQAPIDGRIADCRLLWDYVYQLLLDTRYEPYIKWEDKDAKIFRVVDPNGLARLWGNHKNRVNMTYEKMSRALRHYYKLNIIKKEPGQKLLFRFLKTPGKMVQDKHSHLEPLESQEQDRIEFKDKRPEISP
# Method in brief: as §1
# ELF1 = ELF1 (Homo sapiens, UniProt P32519 1-619)
# Sequence of ELF1 (P32519 whole entry): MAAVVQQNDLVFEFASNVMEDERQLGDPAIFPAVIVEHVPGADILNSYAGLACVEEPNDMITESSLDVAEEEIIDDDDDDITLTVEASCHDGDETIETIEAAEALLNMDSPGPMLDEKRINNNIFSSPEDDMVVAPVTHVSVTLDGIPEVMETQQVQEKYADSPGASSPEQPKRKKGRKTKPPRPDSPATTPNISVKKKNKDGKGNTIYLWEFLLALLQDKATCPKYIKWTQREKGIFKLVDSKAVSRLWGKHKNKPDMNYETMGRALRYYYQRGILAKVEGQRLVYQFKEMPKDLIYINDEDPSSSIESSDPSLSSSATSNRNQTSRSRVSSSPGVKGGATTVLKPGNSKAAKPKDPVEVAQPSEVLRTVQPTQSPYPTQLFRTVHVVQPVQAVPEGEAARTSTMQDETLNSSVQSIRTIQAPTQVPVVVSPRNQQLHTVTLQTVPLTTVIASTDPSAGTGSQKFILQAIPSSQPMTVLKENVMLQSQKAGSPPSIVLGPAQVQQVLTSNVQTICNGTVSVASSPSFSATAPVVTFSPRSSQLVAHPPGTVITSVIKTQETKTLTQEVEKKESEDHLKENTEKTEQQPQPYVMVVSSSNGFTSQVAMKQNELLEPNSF
# Method in brief: as §1
# SPIB = SPIB (Homo sapiens, UniProt Q01892 1-262)
# Sequence of SPIB (Q01892 whole entry): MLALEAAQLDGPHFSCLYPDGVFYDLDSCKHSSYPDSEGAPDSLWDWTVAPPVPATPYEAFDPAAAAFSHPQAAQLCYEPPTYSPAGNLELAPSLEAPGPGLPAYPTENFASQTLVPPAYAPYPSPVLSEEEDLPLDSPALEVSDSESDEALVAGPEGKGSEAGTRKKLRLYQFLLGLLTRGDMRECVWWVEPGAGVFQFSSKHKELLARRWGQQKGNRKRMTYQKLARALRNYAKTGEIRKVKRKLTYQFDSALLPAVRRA
# Method in brief: as §1
# ELF3 = target: T8, ELF3 (Homo sapiens, UniProt P78545 1-371)
# T8 sequence: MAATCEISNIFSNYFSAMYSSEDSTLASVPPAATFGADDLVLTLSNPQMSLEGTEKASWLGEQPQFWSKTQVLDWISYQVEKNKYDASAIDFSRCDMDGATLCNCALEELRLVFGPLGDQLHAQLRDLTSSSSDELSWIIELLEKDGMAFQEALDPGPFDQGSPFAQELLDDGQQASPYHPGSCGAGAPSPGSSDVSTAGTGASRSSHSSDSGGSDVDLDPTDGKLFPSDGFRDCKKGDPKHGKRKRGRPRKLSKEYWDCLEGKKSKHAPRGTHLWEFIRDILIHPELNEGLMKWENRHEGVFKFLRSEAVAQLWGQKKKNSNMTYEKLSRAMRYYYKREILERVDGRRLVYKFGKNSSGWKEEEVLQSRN
# Method in brief: as §1
# ETV1 = ETV1 (Homo sapiens, UniProt P50549 1-477)
# Sequence of ETV1 (P50549 whole entry): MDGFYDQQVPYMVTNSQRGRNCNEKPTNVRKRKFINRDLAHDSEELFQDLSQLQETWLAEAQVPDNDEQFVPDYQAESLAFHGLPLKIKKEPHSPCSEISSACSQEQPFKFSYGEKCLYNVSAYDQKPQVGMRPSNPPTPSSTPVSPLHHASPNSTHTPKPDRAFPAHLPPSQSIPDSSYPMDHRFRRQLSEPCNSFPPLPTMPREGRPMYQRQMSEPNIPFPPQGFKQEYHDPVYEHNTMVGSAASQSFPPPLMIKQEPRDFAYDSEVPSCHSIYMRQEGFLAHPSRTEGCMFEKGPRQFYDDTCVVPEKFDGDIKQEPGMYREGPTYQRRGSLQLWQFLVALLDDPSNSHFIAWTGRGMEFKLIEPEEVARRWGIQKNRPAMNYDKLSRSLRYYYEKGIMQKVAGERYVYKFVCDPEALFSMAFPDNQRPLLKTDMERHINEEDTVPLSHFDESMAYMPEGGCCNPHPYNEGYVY
# Method in brief: as §1
# ETS2 = target: T9, ETS2 (Homo sapiens, UniProt P15036 1-469)
# T9 sequence: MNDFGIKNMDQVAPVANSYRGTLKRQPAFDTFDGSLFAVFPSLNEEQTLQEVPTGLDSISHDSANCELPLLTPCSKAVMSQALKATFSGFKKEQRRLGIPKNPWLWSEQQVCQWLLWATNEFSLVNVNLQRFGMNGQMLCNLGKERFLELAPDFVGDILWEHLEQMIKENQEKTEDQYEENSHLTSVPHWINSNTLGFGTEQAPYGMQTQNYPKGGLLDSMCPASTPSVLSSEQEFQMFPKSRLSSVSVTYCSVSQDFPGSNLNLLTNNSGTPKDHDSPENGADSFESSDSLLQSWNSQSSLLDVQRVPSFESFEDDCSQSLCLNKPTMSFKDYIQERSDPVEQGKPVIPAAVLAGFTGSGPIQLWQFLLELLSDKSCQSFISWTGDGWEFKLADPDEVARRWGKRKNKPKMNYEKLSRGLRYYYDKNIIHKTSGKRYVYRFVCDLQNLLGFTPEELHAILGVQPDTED
# Method in brief: as §1
sequence,measurement,setting,value
CATTGA,binding signal,FLI1,"1.06 fold enrichment (6-mer frequency, TF over GST control)"
same,binding signal,ELK1,"1.05 fold enrichment (6-mer frequency, TF over GST control)"
same,binding signal,GABPA,"1 fold enrichment (6-mer frequency, TF over GST control)"
same,binding signal,ELK4,"1.11 fold enrichment (6-mer frequency, TF over GST control)"
same,binding signal,ERF,"1 fold enrichment (6-mer frequency, TF over GST control)"
same,binding signal,ETV3L,"1.01 fold enrichment (6-mer frequency, TF over GST control)"
same,binding signal,ETV7,"1.01 fold enrichment (6-mer frequency, TF over GST control)"
GGATGG,binding signal,FLI1,"1.02 fold enrichment (6-mer frequency, TF over GST control)"
same,binding signal,ELF1,"1.05 fold enrichment (6-mer frequency, TF over GST control)"
same,binding signal,SPIB,"1.03 fold enrichment (6-mer frequency, TF over GST control)"
same,binding signal,ELF3,"1.13 fold enrichment (6-mer frequency, TF over GST control)"
same,binding signal,ETV1,"1.13 fold enrichment (6-mer frequency, TF over GST control)"
same,binding signal,ERF,"1.05 fold enrichment (6-mer frequency, TF over GST control)"
same,binding signal,ETV3L,"1.08 fold enrichment (6-mer frequency, TF over GST control)"
same,binding signal,ETS2,"1.03 fold enrichment (6-mer frequency, TF over GST control)"
same,binding signal,ETV7,"1.06 fold enrichment (6-mer frequency, TF over GST control)"

# — article PMC7862700, “An all-to-all approach to the identification of sequence-specific readers for epigenetic DNA modifications on cytosine”
